# Measured values as given in PubChem BioAssay AID939 (National Center for Advancing Translational Sciences (NCATS), 2007).
# Records with an inconclusive call do not appear.
# Assay: Confirmation Concentration-Response Assay for Agonists of the Thyroid Stimulating Hormone Receptor; note: reference of the scale not given here
# Conditions: HEK293 TSHR-CNG cells, membrane potential dye, cAMP; measured here: parental HEK293 counter-screen max
# Procedure, shortened: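 HEK 293 cells stably expressing TSHR and a cAMP-gated CNG channel; membrane potential dye with 100 uM RO 20-1724, compound added 30 min before fluorescence read (590 nm emission). Parental CNG-only HEK 293 cells served as counter-line.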
row,SMILES,max response
1,O=C1C2C3CCCC3=C3CCCC3C2C(=O)N1c1ccc(Cl)cc1 (stereo not given),-8.66%
2,Cc1ccc(S(=O)(=O)NC(=O)Nn2c(C)nnc2C)cc1,1.93%
3,CCc1ccc(-c2nc(CN3CCC(C(=O)N4CCN(c5ccccc5)CC4)CC3)c(C)o2)cc1,12.8%
4,CCOC(=O)c1cnc(-n2nc(C)cc2C)nc1-n1nc(C)cc1C,-6.3%
5,CSc1nc(NC(C)(C)C)nc(Oc2ccc(=O)[nH]n2)n1,-2.82%
6,Cc1oc(-c2cccc(Cl)c2)nc1CN1CCCC(C(=O)NC(C)c2ccc3c(c2)OCCO3)C1 (stereo not given),8.77%
7,CC(c1ccco1)N(C(=O)c1ccc(Cl)s1)c1ccccn1 (stereo not given),8.8%
8,CCOc1ccc(N(CC(=O)NC(C)(C)C)S(=O)(=O)c2c(C)noc2C)cc1,6.91%
9,CC(=O)Nc1ccc(S(=O)(=O)N(C)c2ccccc2)cc1,4.53%
10,CCC(C)(C)n1nnnc1CN(Cc1ccco1)Cc1cc2cc3c(cc2[nH]c1=O)OCO3,-12.1%
11,Cc1cc(Cl)c(S(=O)(=O)Nc2ccc3c(c2)OCO3)cc1OCC(N)=O,-8.28%
12,COc1ccc(-c2ccc(-c3noc(C)n3)c(OC)n2)cc1,8.55%
13,Cc1onc(-c2ccccc2)c1C(=O)N1CCCSC1=Nc1ccccc1,18.9%
14,CC(C)CC(=O)Nc1cccc(-c2cn3ccsc3n2)c1,-8.65%
15,Cc1cc(C)nc(N(C#N)CC(=O)N2CCC(C(N)=O)CC2)n1,-13.4%
16,CC1(C)c2ccccc2N2CC(=O)NC21/C=C/c1ccco1 (stereo not given),9.74%
17,Cc1nc2ccc(Br)cn2c(=O)c1Cl,-3.12%
18,CCSCCOC(=O)C1=C(C)N(C)C(=O)NC1c1cc(OC)ccc1OC (stereo not given),7.65%
19,Cc1onc(-c2ccccc2Cl)c1C(=O)Nc1ccc(-n2nncc2-c2ccco2)cc1,-3.47%
20,Cc1ccccc1-n1nc(C)c2cc(C(=O)N3CCN(S(=O)(=O)c4ccc(F)cc4)CC3)sc21,-1.22%
21,Cc1ccc(C)c(Cn2c(C(C)O)nc3ccccc32)c1 (stereo not given),-2.8%
22,COc1cccc(C2CC(c3ccccc3OC)n3nc(N)nc3N2)c1 (stereo not given),6.01%
23,Cc1cc(-n2c(C)cc(C(=O)CSc3nnnn3-c3ccc(Cl)cc3)c2C)no1,13.5%
24,Cc1cnc(NC(=O)c2ccc3c(c2)C(=O)N(Cc2ccco2)C3=O)s1,-10.7%
25,NC(=O)c1nsc(C(=O)N(CC(=O)NCc2ccc3c(c2)OCO3)C2CCCC2)c1N,7.46%
26,C=CCn1c(COc2ccccc2F)nnc1SCC(=O)N1CC(=O)Nc2ccccc21,-6.56%
27,CC(=O)N1CCCc2cc(S(=O)(=O)N(CC(C)C)CC(C)C)ccc21,14.4%
28,Cc1ccc2nc(SCC(=O)O)nc(C)c2c1,13%
29,CCOC(=O)C1C(=O)Nc2nc(C)nn2C1c1ccccc1 (stereo not given),-7.34%
30,CC1(C)c2ccccc2N2CCC(=O)NC21/C=C/c1ccco1 (stereo not given),13.4%
